Screens deposited in PubChem BioAssay by National Center for Advancing Translational Sciences (NCATS).
Rows were chosen to be rich in hits. Some 17% of all compounds tested hit in one or more screens of this group.
DT40 TDP1 CPT = DT40-hTDP1 cell growth loss with CPT; chicken DT40 Tdp1-/-;hTDP1 cells + 20 nM CPT, ATP luminescence, 48 h; Potency, µM (top dose mostly 46.2 µM), most hits filed as inhibitors; 420,000 compounds, 12% hits; AID 686979; further: nearly all actives have a fitted effect of over 55% in size
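Cell growth measured by CellTiter-Glo luminescence after a minimum 48 h, 37 C compound exposure with 20 nM CPT in Tdp1-knockout DT40 cells stably expressing hTDP1, seeded 400/well; qHTS titration format.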
ATXN2 expr inh = inhibitors of ATXN2 expression; 360,000 compounds, 0.72% hits; HEK-293 ATXN2-luciferase reporter, luminescence, 24 h; AID 1745845; Potency, µM (titrated, usually from 57 µM), most hits filed as inhibitors; further: nearly all actives have a fitted effect of over 55% in size
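qHTS (up to 57 uM final) was run with 24 h compound exposure of reporter cells at 37 °C. Each well was multiplexed: SteadyGlo luminescence measured ATXN2-luciferase expression after a fluorogenic Gly-Phe-AFC viability readout (25 uM final).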
S2 tox = viability counter-screen for ATXN expression inhibitors; 400,000 compounds, 0.49% hits; Potency, µM (titrated, usually from 56.7 µM), hits mostly cytotoxic; AID 651635; S2 cells (HEK-293 line with an ATXN2-luciferase reporter) viability, CellTiter-Fluor protease fluorescence, 24 h; further: nearly all actives have a fitted effect of over 40% in size
HepG2 tox = kills HepG2 cells in TGF-b inhibitor counter-screen | HepG2 CAGA-GFP viability, ATP luminescence, 18 h | Potency, µM (series often up to 46.1 µM), hits mostly cytotoxic | 410,000 compounds, 0.76% hits | AID 588856
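CellTiter-Glo luminescence gave cytotoxicity after 18 hours at 37 degrees C. The cells were HepG2 CAGA-GFP in 1% FBS DMEM, stimulated with 500 pg/mL TGF-beta after compound addition. %Activity was normalised to no-cell wells (complete cell-killing) and DMSO (no toxicity), and curves were fitted and classified.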
TGFb SMAD3 inh = TGF-b pathway inhibition. HepG2 CAGA-GFP TGF-b/SMAD3 reporter, GFP fluorescence, 18 h; TGF-beta stimulated, 500 pg/mL final. Potency, µM (top dose mostly 46.1 µM), usual class: inhibitors. 410,000 compounds, 1.2% hits. AID 588855; further: nearly all actives have a fitted effect of over 65% in size
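Per well, imaged GFP fluorescence of HEPG2 CAGA-GFP cells gives the signal; cells get compound, then TGF-beta (500 pg/mL final), 18 h at 37 degrees C; %Activity versus -TGF-beta and +DMSO controls.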
DT40 TDP1 no CPT = qHTS for Inhibitors of human tyrosyl-DNA phosphodiesterase 1 (TDP1): qHTS in cells in absence of CPT | DT40 Tdp1-/- hTDP1 cells, no CPT, ATP luminescence, 48 h | Potency, µM (highest dose often 46.2 µM), most hits filed as inhibitors | 420,000 compounds, 15% hits; further: nearly all actives have a fitted effect of over 55% in size
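Camptothecin absent (DMSO only). Human TDP1-complemented DT40 knockout cells, 400 cells/well, 37 °C for minimum 48 hr; ATP measured via CellTiter-Glo, 30 min dark incubation, luminescence.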
A number is an active result; [ ] = dose if it differs, or a comment. The call rests on the fitted dose curve; in most records, active means well fitted curve in the direction sought with a large enough effect; inconclusive means small, poorly fitted or top-dose-only effect, or another doubt; inactive means no such curve, though single readings can be large; an effect the other way counts as inactive or inconclusive.

Results for COc1ccc(CN2CCN(C(=O)CCC(=O)Nc3nnc(C(F)(F)F)s3)CC2)cc1F ?
DT40 TDP1 CPT: inactive; ATXN2 expr inh: inactive; S2 tox: inactive; HepG2 tox: inactive; TGFb SMAD3 inh: inactive; DT40 TDP1 no CPT: inactive

Results for COc1cccc(N2C(=O)CSC23C(=O)N(CC(=O)Nc2cccc(Cl)c2)c2ccccc23)c1 (stereo unspecified) ?
DT40 TDP1 CPT: 18.4µM; ATXN2 expr inh: inactive; S2 tox: inactive; HepG2 tox: inactive; TGFb SMAD3 inh: inactive; DT40 TDP1 no CPT: inconclusive

How did CNC(=O)[C@@H]1C[C@H](Sc2nc3ccccc3[nH]2)CN1Cc1ccccc1C(F)(F)F do in these assays?
DT40 TDP1 CPT: inconclusive; S2 tox: inactive; DT40 TDP1 no CPT: inconclusive

What do the screens show for `COc1cc(-c2noc(-c3ccc(NCc4ccco4)c([N+](=O)[O-])c3)n2)cc(OC)c1OC`?
DT40 TDP1 CPT: 12µM; ATXN2 expr inh: inactive; S2 tox: inactive; HepG2 tox: inactive; TGFb SMAD3 inh: inconclusive; DT40 TDP1 no CPT: 7.3µM

What do the screens show for `CC1(C(=O)NS(=O)(=O)c2ccc(Cl)s2)CCN1C(=O)C1CCCCC1` (stereo unspecified)?
DT40 TDP1 CPT: inactive; ATXN2 expr inh: inactive; S2 tox: inactive; HepG2 tox: inactive; TGFb SMAD3 inh: inactive; DT40 TDP1 no CPT: 7.3µM

How did COc1ccccc1NC(=O)CN(Cc1ccco1)C(=O)c1cncc(Br)c1 do in these assays?
DT40 TDP1 CPT: inactive; S2 tox: inactive; HepG2 tox: inactive; TGFb SMAD3 inh: inactive; DT40 TDP1 no CPT: inactive

How did Cc1ccc(C(O)c2nc3ccccc3n2C)cc1 (stereo unspecified) do in these assays?
DT40 TDP1 CPT: inactive; S2 tox: inactive; HepG2 tox: inactive; TGFb SMAD3 inh: inactive; DT40 TDP1 no CPT: inconclusive

What do the screens show for `CCCNC(=O)C1(C)CCCN(Cc2cccc(C#N)c2)C1` (stereo unspecified)?
DT40 TDP1 CPT: 18µM; ATXN2 expr inh: inactive; S2 tox: inactive; HepG2 tox: inactive; TGFb SMAD3 inh: inactive; DT40 TDP1 no CPT: 21µM

How did Cc1nnsc1C(=O)NCC1Cc2cccc(-c3ncccn3)c2O1 (stereo unspecified) do in these assays?
DT40 TDP1 CPT: inactive[9.04 µM]; S2 tox: inconclusive; DT40 TDP1 no CPT: inactive

How did O=S(=O)(c1ccc(Br)cc1)c1nc(-c2ccco2)oc1SCc1ccccc1F do in these assays?
DT40 TDP1 CPT: inconclusive; ATXN2 expr inh: inactive; S2 tox: inactive; HepG2 tox: inactive; TGFb SMAD3 inh: inactive; DT40 TDP1 no CPT: inconclusive

How did CC(O)/C=C/c1ccc2ccccc2n1 (stereo unspecified) do in these assays?
DT40 TDP1 CPT: 13µM; ATXN2 expr inh: inactive; S2 tox: inconclusive; HepG2 tox: inactive; TGFb SMAD3 inh: inactive; DT40 TDP1 no CPT: inconclusive

What do the screens show for `Cc1ccc(C(=O)C[n+]2cc(-c3ccc(C)cc3)n3c2CCCCC3)cc1`?
DT40 TDP1 CPT: 0.21µM; ATXN2 expr inh: inconclusive; S2 tox: inconclusive; HepG2 tox: inactive; TGFb SMAD3 inh: inconclusive; DT40 TDP1 no CPT: 0.15µM

What do the screens show for `COCCn1c(-c2ccccc2)csc1=Nc1cccnc1`?
DT40 TDP1 CPT: 16.4µM; ATXN2 expr inh: inactive; S2 tox: inactive; HepG2 tox: inactive; TGFb SMAD3 inh: inconclusive; DT40 TDP1 no CPT: inconclusive

Results for C/C(=N\NC(=S)Nc1cc(S(=O)(=O)N2CCOCC2)ccc1Cl)c1ccc(N2CCOCC2)cc1 ?
DT40 TDP1 CPT: 2.91µM; ATXN2 expr inh: inactive; S2 tox: inactive; HepG2 tox: inactive; TGFb SMAD3 inh: inactive; DT40 TDP1 no CPT: 2.59µM

How did O=C(NC(c1ccc(-c2ccccc2)cc1)c1cnccn1)C1CCN(Cc2ccc(Cl)c(Cl)c2)CC1 (stereo unspecified) do in these assays?
DT40 TDP1 CPT: inconclusive; ATXN2 expr inh: inactive; S2 tox: inconclusive; HepG2 tox: inactive; TGFb SMAD3 inh: inconclusive; DT40 TDP1 no CPT: inconclusive
